Assay outcomes as filed in PubChem BioAssay.
A selection: hits, their analogues and other compounds. The true share with any hit is near 2.9%.
HIF-2a block – HIF-2a reporter inhibitors, primary screen, luminescence, 786-0 RCC cells; 786-0 RCC cells HIF-2a reporter, luciferase luminescence, overnight; inhibition, % at 18.8 µM; 360,000 tested, 0.72% active;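 active = inhibition of the luminescence signal of 40% or more relative to plate controls, in a single-dose primary screen at 18.75 µM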
EBV LMP1 NFkB – EBV LMP1-driven NF-kappaB luciferase reporter inhibitors, primary screen, cell-based, luminescence, single point; LMP1-induced NF-kappaB luciferase reporter cells; inhibition, % at 12.5 µM; 350,000 tested, 0.69% active; AID 504558, 2011; in the data active = inhibition above about 41%; inconclusive = no clear call, values can overlap the other calls;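 note: 0% = neutral control wells and 100% = reference inhibitor control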
CF NFkB block – inhibitors of PAF-induced NF-kB signaling, primary screen, cell-based, GFP fluorescence, uHTS | AID 588850, 2011 | 360,000 tested, 0.86% active | KKLEB NF-kB-GFP reporter, GFP fluorescence overnight | inhibition, % at 5 µM;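 active = at least 50% inhibition at 5 µM, scaled per plate between neutral and stimulator controls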;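 note: PAF is a Pseudomonas aeruginosa culture filtrate used as stimulus; plate controls were PAF-stimulated DMSO wells for no effect and unstimulated DMSO wells for full effect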
Peg3 promoter – Peg3 promoter-driven luciferase inhibitors, primary screen, cell-based, HeLa, luciferase luminescence; AID 588405, 2011; inhibition, % at 20 µM; HeLa PEG-Prom luciferase reporter, overnight; 360,000 tested, 1.7% active;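 active = inhibition of at least 50% at 20 µM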
Shn3 inh set2 – reduction of Shn3 3'UTR firefly luciferase signal, primary screen, Schnurri-3 inhibitor project, cell-based, Clone20 osteoblasts, set 2 | Clone20 osteoblast Shn3 3'UTR firefly luciferase, 24 h | inhibition, % at 12.5 µM | 360,000 tested, 0.52% active;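 active = mean inhibition of at least 75% with every replicate also reaching 75%; inconclusive = mean inhibition at least 75% but some replicate below; inactive = mean inhibition below 75%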;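 note: 0% = median of neutral control wells and 100% = pilot-screen positive control compound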
KKLEB tox – cytotoxicity in KKLEB CF airway cells, primary screen, cytotoxicity control for CF NF-kB inhibitor project, cell-based, uHTS, fluorescence assay plates; 360,000 tested, 0.36% active; AID 602141, 2011; KKLEB CF airway cells viability, ATPlite luminescence, overnight; active compounds read low; cells stimulated with P. aeruginosa culture filtrate; activity change (cytotoxicity), % at 5 µM;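 active = corrected activity change at or below -50% at 5 µM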
* hit, by the source's call; ? = inconclusive; nt = no result given.

SMILES	HIF-2a block	EBV LMP1 NFkB	CF NFkB block	Peg3 promoter	Shn3 inh set2	KKLEB tox
CC(=O)CSc1ccc(-c2nc3ccccc3[nH]2)cn1	-77	6	-4	-118	-65	-18
COc1ccccc1C1c2ccc3ccccc3c2Oc2ncn(CCN(C)C)c(=N)c21 (centres undefined)	-2	48*	24	103*	-4	-14
COc1ccc(N2CCN(CCNC(=O)CCCn3c(=O)[nH]c4cc(Cl)ccc4c3=O)CC2)cc1	4	81*	-8	8	-2	2
CCCNC(=O)CN1C(=O)c2ccccc2Sc2ncccc21	6	0	-8	5	-4	-3
O=C(OCCOc1ccc(Cl)cc1)c1cc(S(=O)(=O)N2CCCCC2)ccc1N1CCOCC1	15	4	19	1	90*	-10
CCOC(=O)C1CCN(C(=O)Nc2ccc3nccnc3c2)CC1	-26	-16	-5	-1	6	1
CN1CCN(CC(O)COc2ccc(C34CC5CC(CC(C5)C3)C4)cc2)CC1 (centres undefined)	-20	-55	25	105*	-21	-34
COc1ccc(/C=C/C(=O)C(C)(C)C)cc1OC	-12	4	-2	83*	-1	3
CCOC(=O)C(=CNc1ccc(N2CCOCC2)cc1)C(=O)OCC	-2	11	-9	5	-8	4
CC(=O)C1CCC2C3CCC4=CC(=O)CCC4(C)C3C(O)CC12C (centres undefined)	7	nt	4	2	11	-2
COc1ccc([C@H]2CC(=O)C=C(c3cc(Br)ccc3OC)C2)cc1	-10	-2	37	19	-2	-28
CN(C(=O)COC(=O)c1ccc[nH]c1=O)C1CCCCC1	11	-10	-7	14	6	4
Cc1cc(=O)[nH]c(N/N=C/c2ccccn2)n1	-97	16	25	19	89*	-3
COc1ccc(/C=C2\SC(=S)N(CCCC(=O)Nc3ccccn3)C2=O)cc1OC	40*	1	6	17	5	-2
CN1CCN(C(c2ccc(Cl)cc2)c2cc(Cl)c3cccnc3c2O)CC1 (centres undefined)	50*	-9	38	65*	77	-42
CC(C)=CCSc1nnc([C@@H](NC(=O)OC(C)(C)C)C(C)C)o1	6	0	-1	2	24	8
COc1ccc(-c2[nH]ncc2/C=C(/C#N)C(=O)NC2CCCCCC2)cc1	19	-5	29	50*	23	-15
O=C(COC(=O)C(CO)NS(=O)(=O)c1ccc(Br)cc1)Nc1ccc2c(c1)OCCO2 (centres undefined)	4	2	12	-4	-5	3
O=C(O)c1cc(N/N=C/c2c(O)ccc3ccccc23)ccc1Cl	-237	-26	-5	-283	-84	-2
CCOc1ccc(-c2nc3scc(-c4cccs4)c3c(=O)[nH]2)cc1	-73	-10	-30	-34	-5	-11
CCCc1cc(C(=O)OCC(=O)NCCc2ccccc2)sc1C	11	3	-4	18	-15	6
CCCc1ccc(C(=O)NNc2cc(Cl)ccc2Cl)cc1	-23	1	6	-18	90*	1
Brc1ccc(-c2nc(N/N=C/c3cccnc3)c3ccccc3n2)cc1	-241	1	-26	-65	-15	-70*
Cc1cc(CSc2ccccc2)ccc1NC(=O)c1ccc(Cl)c([N+](=O)[O-])c1	9	2	25	64*	19	-15
Cc1nc(N2CCN(c3ccccn3)CC2)c2c(C)c(C(=O)N3CCN(c4ccccc4F)CC3)sc2n1	12	-2	12	72*	-2	-17
SMILES	HIF-2a block	EBV LMP1 NFkB	CF NFkB block	Peg3 promoter	Shn3 inh set2	KKLEB tox
CCC(Oc1ccccc1)C(=O)NC1CCSC1=O (centres undefined)	12	66*	0	-2	-6	4
CCOC(=O)c1c(C)n(-c2ccc(C)cc2)c2ccc(OCC(O)CNCC3CCCO3)cc12 (centres undefined)	12	-10	41	86*	80	-37
COc1ccc(OC)c(NC(=O)Nc2nc(C(N)C(C)C)cs2)c1 (centres undefined)	-1	nt	15	-12	-32	3
CCCCN1/C(=C/c2ccc3ccccc3[n+]2CC)Sc2ccccc21	-33	52*	-151	48	90*	4
CSc1ccccc1OCc1cc(C(=O)NCCn2ccnc2C)no1	14	3	15	5	-24	-1
CCN(CC)S(=O)(=O)c1ccc(NC(=O)CCN2C(=O)C3CC=CCC3C2=O)cc1 (centres undefined)	5	-6	9	8	-4	-12
CC(C)(C)c1ccc(/C=N/OCC(=O)NCc2ccc(F)cc2)cc1	-15	2	-3	-21	-27	-18
CCOC(=O)c1ccc(S(=O)(=O)Nc2ccc(N3CCOCC3)cc2)cc1	7	-17	-7	4	-19	-1
C=CCn1c(C)cc(C2=NNC(=NC(C)(C)C)SC2)c1C	49*	57*	-4	43	11	-10
Cc1ccc2c(c1)S/C(=C/c1ccc[n+](C)c1)N2CCO	16	1	-9	5	-14	13
COCCCn1c(-c2ccc(S(=O)(=O)N3CCOCC3)cc2)csc1=Nc1ccccc1	12	28	-15	9	91*	0
CC(C)Cc1ccc(CN2CCCC(NC(=O)c3cccc(-n4cnnc4)c3)C2)cc1 (centres undefined)	-8	2	-31	-188	17	2
O=C(NCc1ccccc1Cl)C1CCCN(S(=O)(=O)c2cccc3nsnc23)C1 (centres undefined)	9	1	12	11	33	0
O=C(NC(c1ccc(Cl)cc1)c1cc(Cl)c2cccnc2c1O)c1cccnc1 (centres undefined)	20	?	-12	66*	81	-4
Cc1ccc(S(=O)(=O)NC2CCCC2)cc1C	17	0	3	-3	0	4
Cc1ccc(C(=O)Nc2ccc(CC(=O)O)cc2)o1	18	-4	-6	10	-3	-1
COc1cc(/C=N/NC(=S)Nc2cccc(C(=O)O)c2)ccc1O	43*	74*	-3	12	17	-6
O=[N+]([O-])c1ccc(Sc2cccc[n+]2[O-])c2nonc12	91*	4	84*	111*	98*	-97*
O=C(NCc1ccccc1)C(c1ccc(-c2ccccc2)cc1)n1c(=O)c(-c2cc3ccccc3[nH]2)nc2ccccc21 (centres undefined)	-51	nt	nt	nt	nt	nt
CC1(C)Cc2nc3sc4c(SCC(=O)O)ncnc4c3cc2CO1	16	52*	-35	30	10	3
